According to publication PMC11062922 (Nature Chemical Biology, 2023):
Where two headings read alike, the source gives them in different places.

Tests used:
Set-up in all cases: species or system human, MV4-11 + K-562 + COLO205 + SK-N-BE2 + OVCAR-8
CDK7 = settings: read-out: apparent Kd, n = 1
CDKL5 = settings: read-out: apparent Kd; compound concentrations: 100 nM and 1000 nM (sheet 'Samples'), CATDS: 8.2845593333633408E-3; n = 1
ERCC2 = settings: read-out: apparent Kd, n = 1
FER = settings: read-out: apparent Kd, n = 1
FLT3 = settings: read-out: apparent Kd, n = 1
LATS1 = settings: read-out: apparent Kd, n = 1
MARK4 = settings: read-out: apparent Kd, n = 1
MYLK3 = settings: read-out: apparent Kd; compound concentrations: 100 nM and 1000 nM (sheet 'Samples'), CATDS: 6.6633165686717103E-3; n = 1
PIP4K2C = settings: read-out: apparent Kd, n = 1
PLK4 = settings: read-out: apparent Kd, n = 1
PRKAA1 = settings: read-out: apparent Kd, n = 1
PRKCD = settings: read-out: apparent Kd, n = 1
PRKCQ = settings: read-out: apparent Kd, n = 1
PRKD2 = settings: read-out: apparent Kd, compound concentrations: 100 nM and 1000 nM (sheet 'Samples'), n = 1
PRKD3 = settings: read-out: apparent Kd, compound concentrations: 100 nM and 1000 nM (sheet 'Samples'), n = 1
PTK2B = settings: read-out: apparent Kd, n = 1
PTK2 = settings: read-out: apparent Kd, n = 1
RPS6KA6 = settings: read-out: apparent Kd, n = 1
STK10 = settings: read-out: apparent Kd, n = 1
DYRK1A = settings: read-out: apparent Kd, compound concentrations: 100 nM and 1000 nM (sheet 'Samples'), n = 1
[1] = compound concentrations:100 nM and 1000 nM (sheet 'Samples')

In the case of O=C1N=C(NCCc2ccc(Cl)cc2)S/C1=C\c1ccc2ncccc2c1 [RO4498479-000], the potency estimated from few doses (CDK7; compound concentrations: 100 nM and 1000 nM (sheet 'Samples'), CATDS: 2.4350372788697498E-2) is reported as 119 nM, the potency estimated from few doses (CDKL5) is reported as 909 nM and the potency estimated from few doses (ERCC2; compound concentrations: 100 nM and 1000 nM (sheet 'Samples'), CATDS: 2.1515421316076401E-2) is reported as 142 nM. It also gave a potency estimated from few doses (FER; compound concentrations: 100 nM and 1000 nM (sheet 'Samples'), CATDS: 1.93209734431329E-2) of 166 nM, a potency estimated from few doses (FLT3; compound concentrations: 100 nM and 1000 nM (sheet 'Samples'), CATDS: 1.0367577324715899E-2) of 511 nM and a potency estimated from few doses (LATS1; compound concentrations: 100 nM and 1000 nM (sheet 'Samples'), CATDS: 9.9630845977556094E-3) of 560 nM. The potency estimated from few doses (MARK4; compound concentrations: 100 nM and 1000 nM (sheet 'Samples'), CATDS: 9.5723230975851108E-3) was 617 nM, the potency estimated from few doses (MYLK3) was 2040 nM and the potency estimated from few doses (PIP4K2C; compound concentrations: 100 nM and 1000 nM (sheet 'Samples'), CATDS: 8.2219500153899797E-3) was 930 nM. It also gave a potency estimated from few doses (PLK4; compound concentrations: 100 nM and 1000 nM (sheet 'Samples'), CATDS: 1.52584065926915E-2) of 242 nM, a potency estimated from few doses (PRKAA1; compound concentrations: 100 nM and 1000 nM (sheet 'Samples'), CATDS: 1.37789233680672E-2) of 289 nM and a potency estimated from few doses (PRKCD; compound concentrations: 100 nM and 1000 nM (sheet 'Samples'), CATDS: 7.1591971083295198E-3) of 1490 nM. The potency estimated from few doses (PRKCQ; compound concentrations: 100 nM and 1000 nM (sheet 'Samples'), CATDS: 7.7984631053202198E-3) was 1100 nM, the potency estimated from few doses (PRKD2; CATDS: 8.2429468538409798E-3) was 923 nM and the potency estimated from few doses (PRKD3; CATDS: 8.1476846710640503E-3) was 956 nM. For the same molecule, the potency estimated from few doses (PTK2B; compound concentrations: 100 nM and 1000 nM (sheet 'Samples'), CATDS: 1.6323674836543501E-2) was 216 nM, the potency estimated from few doses (PTK2; compound concentrations: 100 nM and 1000 nM (sheet 'Samples'), CATDS: 1.5270520713179201E-2) was 242 nM and the potency estimated from few doses (RPS6KA6; compound concentrations: 100 nM and 1000 nM (sheet 'Samples'), CATDS: 1.4642324519722799E-2) was 260 nM. The potency estimated from few doses (STK10; compound concentrations: 100 nM and 1000 nM (sheet 'Samples'), CATDS: 8.8639953478003106E-3) was 751 nM.
Work on CCn1c(-c2nonc2N)nc2c(C#CC(C)(C)O)nc(OCCN)cc21.CCn1c(-c2nonc2N)nc2c(C#CC(C)(C)O)nc(OCCN)cc21.Cl.Cl [GSK902056A] yielded a potency estimated from few doses (LATS1; [1]) of 70.2 nM, a potency estimated from few doses (PRKCD; [1]) of 373 nM and a potency estimated from few doses (PRKCQ; [1]) of 50.9 nM.
CCn1c(-c2nonc2N)nc2c(-c3ccccc3)ncc(OCCCN)c21.CCn1c(-c2nonc2N)nc2c(-c3ccccc3)ncc(OCCCN)c21.O=C(O)C(F)(F)F.O=C(O)C(F)(F)F [GSK260205A] gave a potency estimated from few doses (LATS1; compound concentrations: 100 nM and 1000 nM (sheet 'Samples'), CATDS: 3.5695697906411097E-2) of 734 nM, a potency estimated from few doses (PRKCD; compound concentrations: 100 nM and 1000 nM (sheet 'Samples'), CATDS: 3.0969413640761199E-2) of 1160 nM and a potency estimated from few doses (PRKD2; CATDS: 3.1729313210787799E-2) of 1070 nM. The potency estimated from few doses (PRKD3; CATDS: 2.8953203938898799E-2) was 1510 nM.
O=C1N=C(Nc2ccccc2)S/C1=C\c1ccc2ncccc2c1 [RO4493940-000] showed a potency estimated from few doses (DYRK1A; CATDS: 0.176247651150404) of 1930 nM.
In the case of Cl.Cl.NCC(C(=O)Nc1cc(Br)c(-c2ccnc3[nH]ccc23)s1)c1ccccc1.NCC(C(=O)Nc1cc(Br)c(-c2ccnc3[nH]ccc23)s1)c1ccccc1 (centres unmarked) [GSK1269851A], the potency estimated from few doses (CDK7; [1]) is reported as 44.7 nM, the potency estimated from few doses (ERCC2; [1]) is reported as 37.5 nM and the potency estimated from few doses (FER; [1]) is reported as 56.2 nM. The potency estimated from few doses (FLT3; [1]) was 1450 nM, the potency estimated from few doses (PIP4K2C; [1]) was 1930 nM and the potency estimated from few doses (PLK4; [1]) was 523 nM. It also gave a potency estimated from few doses (PRKAA1; [1]) of 548 nM, a potency estimated from few doses (PRKCD; [1]) of 2130 nM and a potency estimated from few doses (PRKCQ; [1]) of 1130 nM. The potency estimated from few doses (PTK2B; [1]) was 63.1 nM, the potency estimated from few doses (PTK2; [1]) was 422 nM and the potency estimated from few doses (RPS6KA6; [1]) was 364 nM. For the same molecule, the potency estimated from few doses (STK10; [1]) was 2030 nM.
With CCn1c(-c2nonc2N)nc2c(C#CC(C)(C)O)nc(OC[C@@H](N)c3ccccc3)cc21 [GSK938890A] the potency estimated from few doses (DYRK1A; CATDS: 4.9269048258553202E-2) was 2060 nM and the potency estimated from few doses (LATS1; compound concentrations: 100 nM and 1000 nM (sheet 'Samples'), CATDS: 6.3165054409109203E-2) was 513 nM.
Work on CN1C[C@@H]2Cn3c(c(C4=C(c5cn(C)c6ccccc56)C(=O)NC4=O)c4ccccc43)C[C@H]2C1.Cl [RO0320234-001] yielded a potency estimated from few doses (CDK7; [1]) of 137 nM, a potency estimated from few doses (ERCC2; [1]) of 123 nM and a potency estimated from few doses (FER; [1]) of 94.8 nM. For the same molecule, the potency estimated from few doses (LATS1; [1]) was 1780 nM, the potency estimated from few doses (MARK4; [1]) was 1210 nM and the potency estimated from few doses (PLK4; [1]) was 500 nM. The potency estimated from few doses (PRKAA1; [1]) was 248 nM, the potency estimated from few doses (PTK2B; [1]) was 193 nM and the potency estimated from few doses (PTK2; [1]) was 129 nM. The potency estimated from few doses (RPS6KA6; [1]) was 215 nM and the potency estimated from few doses (STK10; [1]) was 2020 nM.
